The values that follow come from ChEMBL document CHEMBL1961873, “Compounds: GSK PKIS; Assays: Nanosyn kinase panel” (2012).

Assay [1] has as its target T1, Tyrosine-protein kinase ITK/TSK (Homo sapiens) (UniProt Q08881).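 Also: values are mean percent inhibition of ITK from the GSK PKIS screen.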
T1 sequence (whole entry): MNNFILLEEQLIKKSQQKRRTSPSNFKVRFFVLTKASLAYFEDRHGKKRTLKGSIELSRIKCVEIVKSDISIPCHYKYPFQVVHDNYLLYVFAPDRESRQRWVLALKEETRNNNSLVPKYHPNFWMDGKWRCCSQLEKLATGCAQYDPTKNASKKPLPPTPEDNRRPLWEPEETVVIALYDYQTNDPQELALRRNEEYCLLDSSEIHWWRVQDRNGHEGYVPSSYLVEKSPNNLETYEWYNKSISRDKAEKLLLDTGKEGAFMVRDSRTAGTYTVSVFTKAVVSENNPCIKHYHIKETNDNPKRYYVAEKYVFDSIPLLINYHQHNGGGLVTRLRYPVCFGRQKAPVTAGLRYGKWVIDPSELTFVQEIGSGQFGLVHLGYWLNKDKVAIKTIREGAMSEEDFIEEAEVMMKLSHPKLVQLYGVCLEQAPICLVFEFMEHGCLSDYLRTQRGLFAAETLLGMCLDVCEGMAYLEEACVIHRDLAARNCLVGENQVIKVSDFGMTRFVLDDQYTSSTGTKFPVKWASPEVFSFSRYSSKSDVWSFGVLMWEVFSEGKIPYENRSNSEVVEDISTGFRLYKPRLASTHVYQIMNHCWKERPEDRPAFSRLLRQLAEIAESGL
The note with it: at 1 µM.

For assay [2], the target named is Tyrosine-protein kinase JAK1 (Homo sapiens) (UniProt P23458). The settings on record: at 0.1 µM.
Assay [3] shares this target. The note with it: at 1 µM.
Assay [4] deals with Tyrosine-protein kinase JAK2 (Homo sapiens) (UniProt O60674). The note with it: at 0.1 µM.
Assay [5] shares this target. The settings on record: at 1 µM.
Assay [6] concerns the target T2, Tyrosine-protein kinase JAK3 (Homo sapiens) (UniProt P52333).
T2 sequence (whole entry): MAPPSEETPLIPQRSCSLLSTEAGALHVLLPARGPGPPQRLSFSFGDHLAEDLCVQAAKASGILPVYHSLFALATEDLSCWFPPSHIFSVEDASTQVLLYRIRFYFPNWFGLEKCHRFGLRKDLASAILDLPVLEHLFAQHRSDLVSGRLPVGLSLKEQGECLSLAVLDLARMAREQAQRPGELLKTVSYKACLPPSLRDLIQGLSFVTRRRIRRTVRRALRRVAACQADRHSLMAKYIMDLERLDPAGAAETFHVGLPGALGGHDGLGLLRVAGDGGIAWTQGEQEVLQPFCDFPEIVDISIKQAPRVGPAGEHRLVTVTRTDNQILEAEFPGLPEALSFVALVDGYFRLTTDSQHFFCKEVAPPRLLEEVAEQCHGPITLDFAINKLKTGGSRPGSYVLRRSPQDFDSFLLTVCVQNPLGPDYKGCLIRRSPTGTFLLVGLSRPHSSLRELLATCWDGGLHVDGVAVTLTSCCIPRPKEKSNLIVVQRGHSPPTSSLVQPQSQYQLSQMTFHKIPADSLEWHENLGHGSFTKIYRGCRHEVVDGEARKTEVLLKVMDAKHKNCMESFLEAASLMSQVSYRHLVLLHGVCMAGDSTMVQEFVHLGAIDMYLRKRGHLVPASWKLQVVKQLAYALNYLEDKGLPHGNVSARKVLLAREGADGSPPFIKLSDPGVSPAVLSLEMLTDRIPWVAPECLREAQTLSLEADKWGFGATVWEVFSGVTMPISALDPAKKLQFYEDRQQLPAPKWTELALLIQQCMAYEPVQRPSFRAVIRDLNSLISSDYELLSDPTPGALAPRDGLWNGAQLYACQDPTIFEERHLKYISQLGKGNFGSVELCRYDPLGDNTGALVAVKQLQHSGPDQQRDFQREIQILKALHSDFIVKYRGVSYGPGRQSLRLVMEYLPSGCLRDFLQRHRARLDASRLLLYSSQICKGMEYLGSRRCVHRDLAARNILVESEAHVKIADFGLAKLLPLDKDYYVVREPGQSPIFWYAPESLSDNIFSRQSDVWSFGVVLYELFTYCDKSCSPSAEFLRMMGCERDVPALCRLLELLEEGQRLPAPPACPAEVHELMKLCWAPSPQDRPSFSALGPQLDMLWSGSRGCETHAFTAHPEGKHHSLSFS
The note with it: at 0.1 µM.

The target of assay [7] is T2, Tyrosine-protein kinase JAK3 (Homo sapiens). The settings on record: at 1 µM.
Assay [8] deals with Vascular endothelial growth factor receptor 2 (Homo sapiens) (UniProt P35968). The note with it: at 0.1 µM.
Assay [9] has the same target. The settings on record: at 1 µM.
Assay [10] deals with Mast/stem cell growth factor receptor Kit (Homo sapiens) (UniProt P10721). The settings on record: at 0.1 µM.
Mast/stem cell growth factor receptor Kit (Homo sapiens), sequence (P10721 whole entry): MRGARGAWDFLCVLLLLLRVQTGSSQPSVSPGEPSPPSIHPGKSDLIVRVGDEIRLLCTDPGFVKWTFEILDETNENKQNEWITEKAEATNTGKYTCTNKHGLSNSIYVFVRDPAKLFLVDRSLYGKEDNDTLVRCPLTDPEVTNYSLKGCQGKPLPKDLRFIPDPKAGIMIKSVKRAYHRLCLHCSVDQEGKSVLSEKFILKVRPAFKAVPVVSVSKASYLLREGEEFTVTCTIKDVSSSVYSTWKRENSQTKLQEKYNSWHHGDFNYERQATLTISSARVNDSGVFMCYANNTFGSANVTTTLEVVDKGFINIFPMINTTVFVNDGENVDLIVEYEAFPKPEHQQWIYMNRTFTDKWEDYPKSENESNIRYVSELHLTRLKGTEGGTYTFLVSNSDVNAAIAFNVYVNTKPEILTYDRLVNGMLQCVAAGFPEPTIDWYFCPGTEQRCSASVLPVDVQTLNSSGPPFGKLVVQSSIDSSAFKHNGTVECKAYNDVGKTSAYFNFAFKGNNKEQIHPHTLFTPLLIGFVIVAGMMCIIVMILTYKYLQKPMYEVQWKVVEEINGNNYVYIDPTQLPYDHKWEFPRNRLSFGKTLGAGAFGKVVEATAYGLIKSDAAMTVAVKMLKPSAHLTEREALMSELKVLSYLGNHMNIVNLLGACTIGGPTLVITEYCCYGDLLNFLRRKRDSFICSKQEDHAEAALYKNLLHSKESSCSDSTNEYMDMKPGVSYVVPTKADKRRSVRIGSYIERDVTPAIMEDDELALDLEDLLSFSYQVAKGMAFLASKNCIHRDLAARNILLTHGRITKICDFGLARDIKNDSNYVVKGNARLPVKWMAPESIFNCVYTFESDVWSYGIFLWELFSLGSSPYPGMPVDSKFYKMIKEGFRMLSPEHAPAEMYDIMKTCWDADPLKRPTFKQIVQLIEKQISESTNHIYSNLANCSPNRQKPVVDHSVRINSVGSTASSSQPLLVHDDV

Tyrosine-protein kinase JAK1 (Homo sapiens), sequence (P23458 whole entry): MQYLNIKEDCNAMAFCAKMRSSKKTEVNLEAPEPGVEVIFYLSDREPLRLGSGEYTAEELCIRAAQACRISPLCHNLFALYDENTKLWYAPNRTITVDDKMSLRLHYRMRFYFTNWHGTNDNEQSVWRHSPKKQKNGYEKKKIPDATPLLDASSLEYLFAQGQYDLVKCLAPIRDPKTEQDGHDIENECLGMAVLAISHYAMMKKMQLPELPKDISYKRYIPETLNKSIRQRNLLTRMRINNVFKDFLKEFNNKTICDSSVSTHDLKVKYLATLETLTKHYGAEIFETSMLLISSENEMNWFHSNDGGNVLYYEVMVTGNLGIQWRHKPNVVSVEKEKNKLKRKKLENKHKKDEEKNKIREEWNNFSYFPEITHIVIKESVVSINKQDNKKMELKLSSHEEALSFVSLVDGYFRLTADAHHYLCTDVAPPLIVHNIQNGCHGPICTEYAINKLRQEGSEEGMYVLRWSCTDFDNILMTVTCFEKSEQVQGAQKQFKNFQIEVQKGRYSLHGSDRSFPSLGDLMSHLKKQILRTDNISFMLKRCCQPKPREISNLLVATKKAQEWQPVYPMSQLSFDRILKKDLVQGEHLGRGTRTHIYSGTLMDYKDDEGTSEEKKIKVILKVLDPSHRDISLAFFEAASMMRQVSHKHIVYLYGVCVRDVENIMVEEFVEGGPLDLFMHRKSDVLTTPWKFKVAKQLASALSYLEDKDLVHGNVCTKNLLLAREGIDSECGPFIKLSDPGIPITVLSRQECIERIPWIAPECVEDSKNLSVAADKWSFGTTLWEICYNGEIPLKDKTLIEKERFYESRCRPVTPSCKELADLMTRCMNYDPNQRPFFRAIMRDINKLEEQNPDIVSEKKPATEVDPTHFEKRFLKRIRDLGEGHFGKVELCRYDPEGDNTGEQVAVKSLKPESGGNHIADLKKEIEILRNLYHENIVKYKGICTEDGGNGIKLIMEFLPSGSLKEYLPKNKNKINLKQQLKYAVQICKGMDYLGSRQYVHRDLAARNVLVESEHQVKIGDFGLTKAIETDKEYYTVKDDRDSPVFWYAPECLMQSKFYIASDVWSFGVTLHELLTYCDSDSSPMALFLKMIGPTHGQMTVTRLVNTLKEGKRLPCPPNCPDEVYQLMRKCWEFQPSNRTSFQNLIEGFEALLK
Tyrosine-protein kinase JAK2 (Homo sapiens), sequence (O60674 whole entry): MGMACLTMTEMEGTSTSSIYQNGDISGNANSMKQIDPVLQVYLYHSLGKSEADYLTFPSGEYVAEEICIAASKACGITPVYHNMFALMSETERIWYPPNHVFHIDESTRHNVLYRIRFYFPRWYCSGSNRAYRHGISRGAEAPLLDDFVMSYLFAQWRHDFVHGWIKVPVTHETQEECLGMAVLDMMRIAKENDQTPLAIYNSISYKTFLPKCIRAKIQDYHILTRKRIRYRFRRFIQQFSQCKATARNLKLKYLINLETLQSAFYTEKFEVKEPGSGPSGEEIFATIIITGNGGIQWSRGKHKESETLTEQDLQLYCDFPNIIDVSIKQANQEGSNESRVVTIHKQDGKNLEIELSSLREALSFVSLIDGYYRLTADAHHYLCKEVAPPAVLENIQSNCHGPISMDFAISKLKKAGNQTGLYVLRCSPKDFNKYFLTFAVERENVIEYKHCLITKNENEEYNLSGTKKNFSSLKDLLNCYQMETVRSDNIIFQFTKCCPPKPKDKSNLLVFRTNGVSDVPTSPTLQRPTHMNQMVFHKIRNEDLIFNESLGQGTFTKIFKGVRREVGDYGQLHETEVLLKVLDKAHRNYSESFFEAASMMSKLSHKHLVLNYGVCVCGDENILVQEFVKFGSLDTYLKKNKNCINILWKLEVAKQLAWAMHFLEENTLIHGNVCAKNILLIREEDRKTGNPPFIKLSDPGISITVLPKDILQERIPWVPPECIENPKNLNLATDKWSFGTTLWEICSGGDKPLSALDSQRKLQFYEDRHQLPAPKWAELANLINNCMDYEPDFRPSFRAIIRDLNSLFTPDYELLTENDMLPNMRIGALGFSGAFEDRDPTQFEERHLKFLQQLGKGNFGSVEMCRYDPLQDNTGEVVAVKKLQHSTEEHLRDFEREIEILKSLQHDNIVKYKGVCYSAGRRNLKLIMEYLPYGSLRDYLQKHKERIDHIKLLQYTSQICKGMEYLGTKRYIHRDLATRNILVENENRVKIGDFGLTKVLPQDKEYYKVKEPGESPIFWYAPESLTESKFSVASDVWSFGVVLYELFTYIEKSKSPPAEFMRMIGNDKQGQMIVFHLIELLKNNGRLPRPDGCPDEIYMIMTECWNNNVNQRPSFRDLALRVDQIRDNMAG
Vascular endothelial growth factor receptor 2 (Homo sapiens), sequence (P35968 whole entry): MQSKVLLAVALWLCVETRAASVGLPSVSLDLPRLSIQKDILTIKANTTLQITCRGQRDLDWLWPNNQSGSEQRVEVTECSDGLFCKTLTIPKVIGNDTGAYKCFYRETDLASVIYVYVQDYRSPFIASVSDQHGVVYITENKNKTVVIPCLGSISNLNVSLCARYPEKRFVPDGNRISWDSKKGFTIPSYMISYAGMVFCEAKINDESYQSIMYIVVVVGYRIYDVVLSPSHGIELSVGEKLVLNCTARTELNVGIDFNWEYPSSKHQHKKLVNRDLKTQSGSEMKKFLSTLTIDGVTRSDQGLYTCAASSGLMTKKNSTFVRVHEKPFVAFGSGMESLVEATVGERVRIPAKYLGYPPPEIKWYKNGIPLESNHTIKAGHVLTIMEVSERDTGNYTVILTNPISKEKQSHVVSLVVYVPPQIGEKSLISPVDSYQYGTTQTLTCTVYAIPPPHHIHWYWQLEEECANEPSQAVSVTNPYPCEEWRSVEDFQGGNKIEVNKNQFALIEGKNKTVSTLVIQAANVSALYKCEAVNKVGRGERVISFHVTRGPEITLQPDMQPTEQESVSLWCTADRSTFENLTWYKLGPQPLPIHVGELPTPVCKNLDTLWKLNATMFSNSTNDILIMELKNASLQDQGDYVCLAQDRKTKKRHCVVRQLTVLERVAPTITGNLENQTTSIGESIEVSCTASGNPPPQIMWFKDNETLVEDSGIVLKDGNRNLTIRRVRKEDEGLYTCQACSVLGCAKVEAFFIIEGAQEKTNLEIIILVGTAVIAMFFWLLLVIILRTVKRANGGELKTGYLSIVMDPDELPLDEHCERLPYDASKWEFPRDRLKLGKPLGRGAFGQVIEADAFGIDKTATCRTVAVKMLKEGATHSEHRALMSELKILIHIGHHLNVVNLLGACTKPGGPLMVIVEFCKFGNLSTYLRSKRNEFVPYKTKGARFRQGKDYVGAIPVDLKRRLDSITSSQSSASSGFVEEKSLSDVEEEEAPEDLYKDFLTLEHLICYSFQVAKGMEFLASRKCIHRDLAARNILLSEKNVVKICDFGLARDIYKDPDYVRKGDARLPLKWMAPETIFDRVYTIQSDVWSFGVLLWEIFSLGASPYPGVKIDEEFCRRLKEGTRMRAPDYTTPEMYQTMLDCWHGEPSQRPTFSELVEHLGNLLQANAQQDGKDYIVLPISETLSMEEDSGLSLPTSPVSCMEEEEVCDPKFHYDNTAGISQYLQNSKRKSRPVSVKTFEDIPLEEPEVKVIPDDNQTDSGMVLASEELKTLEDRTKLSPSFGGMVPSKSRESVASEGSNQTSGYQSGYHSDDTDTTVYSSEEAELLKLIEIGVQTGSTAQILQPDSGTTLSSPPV

As for `CS(=O)(=O)Nc1ccc(-c2cc(-c3ccccc3)cc(C(N)=O)c2N)cc1`, the inhibition in assay [1] is 0.76%; in [2], 0.16%; in assay [3], 2.62%; in assay [4], 0.9%; in assay [5] it was 3.86%; in assay [6], -0.01%. Besides, the inhibition in assay [7] stood at 0.58%; in assay [8] it was 1.74%; in [9], 4.53%; in assay [10], 3.8%.
Take `CCN1CCC(C(=O)Nc2n[nH]c3nnc(-c4cccc(F)c4F)cc23)CC1`: the inhibition in [1] is 0.88%; in assay [2], 1.68%; in [3] it was -1.21%; in assay [4] it was -0.5%; in assay [5], -0.03%; in [6] it was 0.12%. Moreover, the inhibition in assay [7] amounted to 1.09%; in [8] it was 1.67%; in assay [9], 4.26%; in assay [10] it was 1.8%.
Turning to `COc1ccccc1-c1cc(/C=C2\C(=O)Nc3ncc(Br)cc32)cc(Br)c1O`, the inhibition in [1] is 3.95%; in [2], 2.55%; in assay [3], 0.51%; in assay [4], 1.66%; in [5], 3.2%; in assay [6], -0.19%. Besides, the inhibition in assay [7] amounted to 5.39%; in [8] it was 6.49%; in [9], 8.56%; in assay [10] it was 8.06%.
As for `NS(=O)(=O)c1ccc(N/N=C2\C(=O)Nc3cccc(CCc4ccncc4)c32)cc1`, the inhibition in assay [1] is 2.79%; in [2], -0.35%; in assay [3], 1.96%; in assay [4], 0.5%; in [5], 1.19%; in assay [6] it was 0.74%. For the same compound, the inhibition in assay [7] is 5.91%; in assay [8], 19.6%; in assay [9], 46.7%; in [10] it was 27%.
Regarding `CNC(=O)c1cncc(/C=C/c2ccccc2C)c1`, the inhibition in assay [1] is 2.59%; in [2], 6.31%; in [3], 12.7%; in [4] it was 1.48%; in assay [5] it was 1.45%; in [6], -0.66%. Moreover, the inhibition in assay [7] amounted to 0.49%; in [8], 4.29%; in assay [9], 7.71%; in assay [10], 5.02%.
As for `Cn1c(-c2nonc2N)nc2cnccc21`, the inhibition in assay [1] is 1.68%; in assay [2], 4.75%; in assay [3], 2.08%; in assay [4], 1.45%; in assay [5], 1.42%; in assay [6], -1.06%. Moreover, the inhibition in assay [7] was -0.29%; in assay [8], 4.81%; in assay [9], 12.2%; in assay [10], 4.67%.
Regarding `CC1(C)CC(n2cnc(-c3ccc(F)cc3)c2-c2ccnc(N)n2)CC(C)(C)N1`, the inhibition in [1] is 0.97%; in [2] it was -2.83%; in [3], 1.68%; in assay [4], 0.57%; in assay [5], -0.41%; in [6], -0.01%. The inhibition in assay [7] is -0.6%; in assay [8], -0.9%; in [9], 5.32%; in [10], -0.71%.
Turning to `O=C1Nc2ccccc2/C1=C1\CCc2cc(O)ccc21`, the inhibition was 14.6% in [1]; 3.42% in assay [2]; 12.7% in assay [3]; 1.74% in assay [4]; 3.79% in assay [5]; -0.09% in assay [6]. For the same compound, the inhibition in [7] worked out at 13.3%; in assay [8], 10.5%; in assay [9], 37.8%; in assay [10] it was 66.3%.
For `COc1cccc(-n2ncc3c(N/N=C/c4ccc(C(=O)NCCN(C)C)cc4)ncnc32)c1`, the inhibition was determined as 8.64% in [1]; 4.89% in assay [2]; 18.1% in [3]; 2.63% in assay [4]; 14.1% in assay [5]; 0.22% in assay [6]. The inhibition in assay [7] was 15.4%; in assay [8] it was 43.6%; in assay [9], 68.7%; in assay [10], 15.5%.
Regarding `COC(=O)Nc1nc2cc(Oc3ccc(NC(=O)Nc4ccccc4)cc3)ccc2[nH]1`, the inhibition in assay [1] is 1.86%; in [2], 3.81%; in [3] it was 9.99%; in assay [4] it was 0.07%; in [5], 1.12%; in [6], -1.68%. The inhibition was -0.28% in [7], 4.55% in assay [8], 7.27% in assay [9] and 29.2% in [10].
Regarding `O=C(Nc1n[nH]c2nnc(-c3cccnc3)cc12)C1CC1`, the inhibition in assay [1] was 2.49%; in assay [2] it was 1.49%; in [3], 2.85%; in assay [4], -0.35%; in assay [5], 0.3%; in [6], -0.15%. In addition, the inhibition in assay [7] is 0.02%; in assay [8] it was -0.85%; in assay [9], 2.5%; in assay [10] it was 1.26%.
Turning to `CNC(=O)c1sc(-n2cnc3cc(OC)c(OC)cc32)cc1OCc1ccccc1C(F)(F)F`, the inhibition in assay [1] was 3.59%; in [2], 0.71%; in assay [3] it was 7.26%; in assay [4], -0.02%; in assay [5], 0.52%; in [6] it was -2.82%. Moreover, the inhibition in [7] was -0.34%; in assay [8] it was 4.23%; in assay [9] it was 12.4%; in assay [10] it was 4.06%.
In the case of `O=C(O[C@H]1CN[C@H](C#Cc2cc3ncnc(Nc4ccc(OCc5cccc(F)c5)c(Cl)c4)c3s2)C1)N1CCOCC1`, the inhibition in assay [1] was 2.04%; in assay [2], 5.13%; in assay [3], 13.7%; in assay [4], 0.79%; in assay [5], 1.3%; in assay [6], -0.56%. Further, the inhibition in assay [7] is -2.5%; in [8], 2.63%; in [9], 7.79%; in [10] it was 5.01%.
`COc1cccc(Nc2nccc(-c3cnn4ncccc34)n2)c1`: the inhibition is 6.45% in assay [1]; -0.13% in assay [2]; 13.2% in assay [3]; 1.95% in assay [4]; 29.2% in assay [5]; 2.03% in [6]. Also, the inhibition is 44.2% in assay [7], 9.69% in [8], 42.1% in [9] and 89.5% in assay [10].
Regarding `NC(=O)c1ccc2c(-c3ccnc(NCCCO)n3)c(-c3ccc(F)cc3)nn2c1`, the inhibition in assay [1] was 1.77%; in [2], 0.15%; in assay [3] it was 4.59%; in [4] it was 1.16%; in assay [5], 2.01%; in assay [6], -1.31%. The inhibition in assay [7] is -0.86%; in [8], 6.05%; in assay [9] it was 16.6%; in assay [10], 6.24%.
